Source: PubChem BioAssay
Compounds with a hit are over-represented: about 12% of the library has one in this group of screens.
Pf growth 48h: Primary qHTS for delayed death inhibitors of the malarial parasite plastid, 48 hour incubation; P. falciparum luciferase growth in erythrocytes, 48 h; Potency, µM (highest dose often 28.7 µM), for inactives: at the top dose activity change, negative = inhibition, usual class: inhibitors; actives 5.9% (n = 310,000); note: % is set by controls: 0 for no effect and ±100 for the full control effect
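Luminescence readout; reporter = integrated firefly luciferase in P. falciparum. RBC culture at 2% hematocrit, 0.1% parasitemia final, 37 C/5% CO2; decreased signal taken as growth inhibition.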
Pf growth 96h: Primary qHTS for delayed death inhibitors of the malarial parasite plastid, 96 hour incubation. P. falciparum luciferase reporter growth, 96 h. Potency, µM (series often up to 28.7 µM), for the others: at the highest dose activity change, negative = inhibition, usual class: inhibitors. actives 6.9% (n = 320,000). AID 504834, 2011; note: % is set by controls: 0 for no effect and ±100 for the full control effect
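Luminescence readout: decreased luciferase signal marks inhibited growth of reporter-expressing P. falciparum in infected red cells (2% hematocrit, 0.05% parasitemia final), exposed to compound two generations (96 h, 37 C, 5% CO2).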
Sm TGR block: qHTS Assay for the Inhibitors of Schistosoma Mansoni Peroxiredoxins; Schistosoma mansoni thioredoxin glutathione reductase (TGR), Q962Y6; purified TGR, DTNB reduction, TNB absorbance 405 nm; Potency, µM (titrated, usually from 114 µM), inactives show at the top dose activity change, negative = inhibition, usual class: inhibitors; actives 3% (n = 360,000); note: % is set by controls: 0 for no effect and ±100 for the full control effect; nearly all actives have a fitted effect of over 60% in size
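First, TGR (20 nM dispensed) and NADPH were mixed with compound. Second, a 15 min room-temperature incubation followed. Third, further NADPH and then DTNB were added to start the reaction. Finally, TNB absorbance was monitored kinetically.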
SARS PLP yeast: qHTS of Yeast-based Assay for SARS-CoV PLP; actives 0.19% (n = 330,000); S. cerevisiae expressing SARS-CoV PLpro, growth rescue; Potency, µM (top dose mostly 32.9 µM), inactives show at the highest dose activity, positive = growth rescue, usual class: activators; AID 485353, 2010; calls by dose curve; note: 0% is about no effect; nearly all actives have a fitted effect of over 55% in size
An asterisk follows results filed as active; i = inactive; ? = inconclusive; . = no result given; [ ] = another dose, or the depositor's remark. Unless noted, calls come from the whole dose curve; as a rule, active = well fitted curve in the direction sought with a large enough effect; inconclusive = small, poorly fitted or top-dose-only effect, or another doubt; inactive = no such curve, though single readings can be large; an effect the other way counts as inactive or inconclusive. Potency is the fitted concentration of half-maximal effect.

SMILES	Pf growth 48h	Pf growth 96h	Sm TGR block	SARS PLP yeast
Cc1ccc(NC(=O)C2CCN(S(=O)(=O)c3cccnc3)CC2)cc1C	-3%	?	9%	-1%
COc1ccc(N2CCN(C(=O)c3ccc4c(=O)n(Cc5ccc6c(c5)OCO6)c(=O)[nH]c4c3)CC2)cc1	0%	13%	-4%	-1%
O=C(Cn1c(SCc2ccccc2F)nc2ccncc21)Nc1ccccc1C(F)(F)F	.	.	-5%	.
Cc1cnc(NC(=O)c2cc3c(C)nn(Cc4ccccc4Cl)c3s2)s1	7.4µM*	13µM*	-18%	-8%
COc1ccc(S(=O)(=O)c2c(O)c3ccc(C(=O)Nc4ccccc4)cc3[nH]c2=O)cc1	25%	?	2%	-3%
O=C1CCCC2=C1C(c1cccs1)Nc1ccccc1N2 (stereo not drawn)	11%	41%	7%	6%
CCOC(=O)C(Cc1c[nH]c2ccccc12)NC(=O)COc1ccc(Cl)c(C)c1 (stereo not drawn)	.	.	-1%	.
CC(=O)N1C(=O)N(C)C2C1N(C)C(=O)N2C(C)=O (stereo not drawn)	1%	?	7%	6%
O=C(OCc1c(Cl)cccc1Cl)c1ccncc1	?	12µM*	-5%	-22%
COC(=O)C1=C(c2ccc(F)cc2OCc2ccccc2)C[C@@H]2CC[C@H]1N2C(=O)NCc1ccc2c(c1)OCO2	2.9µM*	?	-29%	-14%
CC1CCCC(NC(=O)CN(C)CC(=O)Nc2ccc(F)cc2)C1C (stereo not drawn)	-15%	35%	-13%	-3%
COC(=O)c1ccccc1NC(=S)NC(NC(=O)c1ccccc1[N+](=O)[O-])C(Cl)(Cl)Cl (stereo not drawn)	5%	7.4µM*	8%	-5%
COc1cc(NC(=O)C2Cc3ccccc3CN2S(C)(=O)=O)cc(OC)c1 (stereo not drawn)	0%	1.9µM*	-12%	-1%
CN(C)CCCNc1oc(/C=C/c2cccs2)nc1S(=O)(=O)c1ccccc1	?	?	?	1%
CCn1cc(C(=O)NCc2ccncc2)c(=O)c2cc(F)c(N3CCN(C(=O)c4ccco4)CC3)cc21	6.6µM*	10µM*	?	0%
CN(C)CC#CCOC(c1ccccc1)c1ccccc1	-30%	33%	?	-1%
O=C(CSc1ccc(Cl)cc1)Nc1ccc(N2CCN(C(=O)c3ccco3)CC2)cc1	12µM*	.	-4%	0%
CC(CCc1ccccc1)NC(=O)CNC(=O)N1CC(=O)Nc2ccccc21 (stereo not drawn)	3%	51%	-5%	4%
Cc1ccc(CC(=O)Nc2c(C(=O)N3CCN(c4ccccc4F)CC3)oc3ccccc23)cc1	.	.	45µM*	.
CN1CCN(C(CNC(=O)C(=O)Nc2ccc(F)cc2F)c2ccc3c(c2)OCO3)CC1 (stereo not drawn)	.	.	10%	.
CCOC(=O)N1CCc2c(sc3nc4n(c(=O)c23)N=C(c2ccc(OC)cc2)CS4)C1	0.47µM*	?	1%	-1%
CCOC(=O)c1ccc(-n2c(C)ccc2C)cc1	-23%	7.4µM*	28µM*	7%
O=C(Oc1ccc(Nc2ncnc3ccccc23)cc1)c1cccnc1	3%	12µM*	9%	-1%
Cn1c(-c2ccc(Cl)nc2)nc2cc(Cl)ccc21	19%	32%	-6%	-2%
CC(C)OCCCNC(=O)c1ccc2c(c1)S(=O)(=O)c1ccccc1C2=O	-22%	9.3µM*	-8%	-3%
SMILES	Pf growth 48h	Pf growth 96h	Sm TGR block	SARS PLP yeast
C=CCN([C@@H](CC(C)C)C(=O)OC)S(=O)(=O)N(CC=C)[C@@H](CC(C)C)C(=O)OC	4.7µM*	?	0%	3%
Cc1ccc(S(=O)(=O)N2CCC(C(=O)Nc3ccccc3N3CCCC3)CC2)cc1	?	0%	2%	7%
Cc1cc(C(F)F)n2nc(C(=O)Nc3cccc(C(F)(F)F)c3)nc2n1	-27%	?	-9%	3%
CCOc1ccc(NC(=O)Cc2ccc(-n3c(C)nc4cccnc43)cc2)cc1	.	.	3%	.
COc1ccc(NC(=S)NC(NC(=O)c2cccc3ccccc23)C(Cl)(Cl)Cl)c([N+](=O)[O-])c1 (stereo not drawn)	.	1.5µM*	-30%	-2%
O=C(COC(=O)C1CCC(N2C(=O)C3C4CCC(C4)C3C2=O)CC1)c1ccc(F)cc1 (stereo not drawn)	9%	?	-6%	3%
COc1cccc(-c2nc(CS(=O)CC(=O)N3CCC4(CC3)OCCO4)c(C)o2)c1 (stereo not drawn)	29%	4%	5µM*	-4%
C=CCN1/C(=C2/SC(=S)N(C)C2=O)Sc2ccccc21	51%	8%	1%	-8%
Cc1cccc(Nc2nc(N)nc(CN3CCN(Cc4ccc5c(c4)OCO5)CC3)n2)c1	?	13µM*	-24%	-3%
COc1ccccc1CC(=O)N1CCN(C(=O)c2ccco2)CC1	10%	?	-6%	11%
CCc1ccc(NC2=CC(=O)C(=O)c3ccccc32)cc1	0.083µM*	0.074µM*	-16%	-2%
